In the test the target is Polyadenylate-binding protein 1 (Homo sapiens) (UniProt P11940). The test is described as follows: PABP poly(A) RNA binding inhibitors, primary screen, biochemical, fluorescence polarization, uHTS (AID 2014).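 Also: calls also rest on retests at 20 µM and on dose response follow-up.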 The conditions noted are these: stronger effect = higher value.

Broadly, the inhibition is the drop in the measured response relative to a control, in per cent.

Several values for one entry are separate records, joined by “and”; a condition that tells them apart may be missing. Equal entries are not always repeated. Hit rate of the full screen: of about 290,000 compounds, about 3,000 (1%) were called active. No rule for the calls is given here. For the sample, actives were picked, then their nearest neighbours and some compounds at random.

Polyadenylate-binding protein 1 (Homo sapiens), sequence (P11940 whole entry, looked up): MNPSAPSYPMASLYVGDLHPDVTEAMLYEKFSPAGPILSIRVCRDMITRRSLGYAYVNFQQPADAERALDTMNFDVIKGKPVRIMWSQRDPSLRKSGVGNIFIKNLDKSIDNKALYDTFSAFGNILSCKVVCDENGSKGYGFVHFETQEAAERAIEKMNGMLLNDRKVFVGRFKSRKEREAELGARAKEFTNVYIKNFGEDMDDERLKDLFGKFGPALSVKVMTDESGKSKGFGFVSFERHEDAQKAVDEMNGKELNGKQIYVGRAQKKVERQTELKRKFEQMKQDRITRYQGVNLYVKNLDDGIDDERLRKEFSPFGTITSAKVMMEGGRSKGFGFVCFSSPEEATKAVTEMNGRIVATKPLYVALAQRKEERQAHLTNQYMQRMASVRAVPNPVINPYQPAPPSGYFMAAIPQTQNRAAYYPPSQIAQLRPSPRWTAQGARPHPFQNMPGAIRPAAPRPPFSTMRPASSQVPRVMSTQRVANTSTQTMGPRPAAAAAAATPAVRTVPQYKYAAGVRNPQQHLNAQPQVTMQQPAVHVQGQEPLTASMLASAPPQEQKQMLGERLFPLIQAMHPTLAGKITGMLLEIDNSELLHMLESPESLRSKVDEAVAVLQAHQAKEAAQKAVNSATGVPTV

For the molecule `COc1ccc(NS(=O)(=O)c2cc(NC(=O)/C=C/c3cc(OC)c(OC)c(OC)c3)ccc2N2CCCCC2)cc1`, for the setting “at 35 µM”, the inhibition is -9.8% (inactive).
As for `C=CCNc1nnc(SCC(=O)N2CCCCC2)c2ccccc12`, the inhibition was 116% (active) (at 35 µM) and 56.4% (confirmation repeats, at 20 µM).
With `COc1ccc(C(O)(C2CCCCC2)C(CN2CCCC2)c2ccccc2)cc1` (stereo not given), the inhibition (at 35 µM) was 12.9% (inactive).
For the molecule `Fc1ccccc1CNC(=S)Nc1ccc(Cl)cc1`, the inhibition is 59.1% (active) (at 35 µM) and 83% (confirmation repeats, at 20 µM).
In the case of `COc1ccc(CCN(C)C(=O)C2CCCN(Cc3ccc(OC)c(OC)c3)C2)cc1OC` (stereo not given), under “at 35 µM”, the inhibition is 11.9% (inactive) and 7% (inactive).
Same read-out and setting: then `Cc1cccc(C(=O)NNC(=O)CSc2nnc(C(C)C)n2C)c1`, with 0.1% (inactive); and `C/C(=N\NC(=O)COc1ccc(C)cc1[N+](=O)[O-])c1ccc2c(c1)OCCO2`, with 3.8% (inactive); and `CNC(=S)N1CCC(NC(=O)C(Cc2ccc(F)cc2)NC(C)=O)CC1` (stereo not given), with 63.2% (active).
Still for that read-out and setting: the result for `O=C(Cc1cccs1)Nc1ccc([N+](=O)[O-])cc1` reads 2.1% (inactive); that for `O=c1ccc2cc(S(=O)(=O)Nc3ccccc3F)ccc2o1`, -1.5% (inactive).
Regarding `O=C(Nc1ncc2c(n1)-c1ccccc1OC2)c1ccc(Cl)cc1`, under “at 35 µM”, the inhibition is 4.5% (inactive).
Turning to `NC(=O)COc1ccccc1C(=O)NC12CC3CC(CC(C3)C1)C2`, the inhibition (at 35 µM) was -0.3% (inactive).
Turning to `COc1cc(/C=C/C(=O)N2CCc3ccccc3C2)cc(OC)c1OC`, the inhibition (at 35 µM) was 2.6% (inactive).
Consider `COc1ccccc1N1CCN(S(=O)(=O)c2ccc(Cl)cc2)CC1`, for which the inhibition (at 35 µM) is -9.7% (inactive).
On the same count and under the same terms, then `CCCCC(=O)Nc1ccc2c(c1)OCCO2`, with -6.8% (inactive).
Still for that read-out and setting: the result for `CCN1C(=O)/C(=c2\s/c(=C3\Sc4ccccc4N3C)c(=O)n2C)N(C)C1=S` reads -6.7% (inactive).
For the molecule `CN(C)S(=O)(=O)c1cccc(-c2nn(-c3ccccc3)cc2/C=C2\SC(=S)N(CC(=O)O)C2=O)c1`, the inhibition (at 35 µM) was 38.3% (inactive).
Regarding `NC(=O)c1c(Nc2nc3c(F)cccc3s2)sc2c1CCCC2`, the inhibition by setting is: (at 35 µM) -15.3% (active); (confirmation repeats, at 20 µM) 73.7%.
Take `CC1(C)CC(=O)C=C(Nc2ccccc2)C1`: the inhibition (at 35 µM) is 2.3% (inactive).
Consider `O=C(NNS(=O)(=O)c1ccccc1)c1cnn(-c2ccc(Cl)cc2)c1C(F)(F)F`, for which the inhibition was 11.5% (active) (at 35 µM) and 102% (confirmation repeats, at 20 µM).
Regarding `Cc1ccc(C(=O)OC2CCCN(C)C2)cc1` (stereo not given), the inhibition (at 35 µM) is -1.5% (inactive).
For `O=c1ccn(Cc2ccccc2Cl)cc1`, under “at 35 µM”, the inhibition is 7.8% (inactive).
As for `Cc1c(C(=O)N2CCN(c3ccc(F)cc3)CC2)oc2c1C(=O)CCC2`, the inhibition (at 35 µM) is 5.7% (inactive).
As for `O=C(NCCCc1ccccc1)C1CCC(=O)N(CCc2ccc(Cl)cc2)C1` (stereo not given), the inhibition (at 35 µM) is 2.3% (inactive).
On the same count and under the same terms, the result for `Cc1ccc(N(Cc2cc(=O)[nH]c3ccccc23)C(=O)CCl)cc1` reads 3% (inactive); that for `Cc1nc(N)nc(SCc2ccc([N+](=O)[O-])cc2)c1N`, 7.3% (inactive); that for `NS(=O)(=O)c1ccc(-c2ccc(/C=C3\SC(=O)NC3=O)o2)cc1`, 7.1% (inactive).
`Clc1ccccc1CSc1nnc(-c2ccco2)c(-c2ccco2)n1`: the inhibition runs as follows: (at 35 µM) 82.6% (active); (confirmation repeats, at 20 µM) 87.4%.
With `Cc1ccsc1-c1cc(C(=O)O)c2c(ccc3ccccc32)n1`, the inhibition (at 35 µM) is 20.2% (inactive).
In the case of `CCOC(=O)C1=C(C)NC(=S)NC1c1cccs1` (stereo not given), the inhibition (at 35 µM) is 3.2% (inactive).
On the same count and under the same terms, then `CC(C)C[C@@H](CO)N1CCN(Cc2ccc(O)cc2)CCC1=O`, with 1.4% (inactive); and `COc1cc(NC(=O)CSc2ccc(-c3cccnc3)nn2)cc(OC)c1`, with 15.1% (inactive).
With `CN(C(=O)CN1C(=O)S/C(=C\c2ccccc2F)C1=O)C1CCS(=O)(=O)C1` (stereo not given), the inhibition (at 35 µM) is 11.1% (inactive).
As for `O=C(CCS(=O)(=O)Cc1ccccc1)Nc1ccc2c(c1)OCCO2`, the inhibition is 72% (active) (at 35 µM) and 88.6% (confirmation repeats, at 20 µM).
Consider `COc1ccc(N2CCN(C(=O)Cn3cnc4sc(C)c(S(=O)(=O)N5CCOCC5)c4c3=O)CC2)cc1`, for which, for the setting “at 35 µM”, the inhibition was -2.8% (inactive).
In the case of `O=C(O)c1ccc2c(=O)n3c(nc2c1)/C(=C/c1ccc(OC(F)F)cc1OC(F)F)CC3`, for the setting “at 35 µM”, the inhibition was 5.3% (inactive).
With `CC(C)(O)C#Cc1ccc(CN2CCC(CO)(CCc3ccccc3)CC2)cc1`, the inhibition (at 35 µM) was -2.8% (inactive).
Consider `CCc1nc2cccnc2n1-c1ccc(C(=O)O)cc1`, for which the inhibition by setting is: (at 35 µM) 73.7% (active); (confirmation repeats, at 20 µM) 87.5%.
Regarding `COc1ccc(CN2CCCC(CNC(=O)c3ccc(F)cc3)C2)cc1OC` (stereo not given), the inhibition (at 35 µM) is 79.6% (active) and the inhibition (confirmation repeats, at 20 µM) worked out at 74.7%.
As for `CC1(OC(=O)CCc2ccccc2)C(=O)C=C2C=C(c3ccc(C#N)cc3)N(CCc3ccccn3)C=C2C1=O` (stereo not given), for the setting “at 35 µM”, the inhibition was 26.9% (inactive).
In the case of `CSc1ncc(C(=O)NCCCc2ccccc2)c(C)n1`, the inhibition (at 35 µM) was -4.6% (inactive).
Still for that read-out and setting: then `O=C(NCCCN1CCOCC1)c1cc(-c2ccccc2F)no1`, with -8% (inactive); and `CCOC(=O)N1CCC(N2Cc3cccc(C(=O)Nc4c(C)cccc4CC)c3C2=O)CC1`, with -4.1% (inactive); and `Cn1c(-c2ccco2)nc2cc3ccccc3cc21`, with 4% (inactive).
Consider `CCOc1ccccc1/C=c1\sc2nc(-c3ccco3)nn2c1=O`, for which the inhibition (at 35 µM) was 53% (active).
In the case of `N/C(=N\OS(=O)(=O)c1cccc([N+](=O)[O-])c1)c1ccncc1`, the inhibition by setting is: (at 35 µM) -9.3% (active); (confirmation repeats, at 20 µM) 74.6%.
As for `COc1cccc(C2Nc3cccc4cccc(c34)N2)c1`, the inhibition was 25.6% (active) (at 35 µM) and 72.2% (confirmation repeats, at 20 µM).
With `CCOc1ccc(-n2cnnn2)cc1S(=O)(=O)N1CCC(C)CC1C` (stereo not given), the inhibition was 74.4% (active) (at 35 µM) and 87.6% (confirmation repeats, at 20 µM).
`O=[N+]([O-])c1cc(Cl)cc(/C=N/NC(=S)Nc2cc(S(=O)(=O)N3CCOCC3)ccc2Cl)c1O`: the inhibition (at 35 µM) was 70.2% (active).
As for `COc1ccc(C(=O)C2CCCN(C(=O)c3cc(C)on3)C2)cc1F` (stereo not given), the inhibition (at 35 µM) is -11.7% (inactive).
Turning to `O=C(c1c(F)cccc1F)N1CCN(c2ncc(Br)cn2)CC1`, the inhibition (at 35 µM) is 0.7% (inactive).
With `CCOc1ccc(-n2c(O)c(/C=N/Nc3nc(C)cc(C)n3)c3ccccc3c2=O)cc1`, the inhibition (at 35 µM) is 9% (inactive).
Same read-out and setting: the result for `O=C(CCNS(=O)(=O)c1cccs1)N1CCN(c2ccc(F)cc2)CC1` reads 2.5% (inactive); that for `O=C1NC(c2cccc(Cl)c2)Nc2ccccc21` (stereo not given), -16.8% (inactive).
In the case of `O=S1(=O)CCN(Cc2ccccc2Cl)CC1`, the inhibition is 33.1% (active) (at 35 µM) and 64.5% (confirmation repeats, at 20 µM).
Regarding `Cc1c(NC(=O)c2c([N+](=O)[O-])cnn2C)c(=O)n(-c2ccccc2)n1C`, the inhibition (at 35 µM) was -1.3% (inactive).
Take `O=C(COc1ccc(Cl)cc1)Nc1ccccc1CO`: where the note is “at 35 µM”, the inhibition is 4.7% (inactive).
In the case of `COc1ccc(-c2oc3ncnc(NCCCO)c3c2-c2ccc(OC)cc2)cc1`, the inhibition (at 35 µM) was 7.6% (inactive).
Turning to `CC1(c2ccc3ccccc3c2)NC(=O)N(CC(N)=O)C1=O` (stereo not given), under “at 35 µM”, the inhibition was -4.5% (inactive).
Still for that read-out and setting: the result for `CCCc1nc2c(c(=O)c3ccccc3n2C)c(=O)n1-c1cc(C)cc(C)c1` reads 4.7% (inactive); that for `CCOc1cc(/C=N/Nc2cc(C)nc3ccc(C)cc23)ccc1O`, -6.9% (inactive).
Turning to `CC(=O)c1ccc(S(=O)(=O)Nc2ccc(C(=O)NCC(c3ccccc3)N(C)C)cc2)cc1` (stereo not given), the inhibition (at 35 µM) is 12.7% (inactive).
Consider `Cc1ccc(SCCSc2ncccn2)cc1`, for which the inhibition (at 35 µM) was 8.3% (inactive).

For the origin of these results see PubChem BioAssay AID2014 (Sanford-Burnham Center for Chemical Genomics, 2009).
